Source: PubChem BioAssay
OTUD3 block: inhibitors of human OTUD3 deubiquitinase; inhibition, % at 25 µM; AID 1645858, 2021; 47,000 compounds, 0.7% hits; OTU domain-containing protein 3 (Homo sapiens), Q5T2D3; purified OTUD3, Ub-rhodamine fluorescence, 2 h
Target sequence (Q5T2D3 whole entry, looked up, the tested form may be a part): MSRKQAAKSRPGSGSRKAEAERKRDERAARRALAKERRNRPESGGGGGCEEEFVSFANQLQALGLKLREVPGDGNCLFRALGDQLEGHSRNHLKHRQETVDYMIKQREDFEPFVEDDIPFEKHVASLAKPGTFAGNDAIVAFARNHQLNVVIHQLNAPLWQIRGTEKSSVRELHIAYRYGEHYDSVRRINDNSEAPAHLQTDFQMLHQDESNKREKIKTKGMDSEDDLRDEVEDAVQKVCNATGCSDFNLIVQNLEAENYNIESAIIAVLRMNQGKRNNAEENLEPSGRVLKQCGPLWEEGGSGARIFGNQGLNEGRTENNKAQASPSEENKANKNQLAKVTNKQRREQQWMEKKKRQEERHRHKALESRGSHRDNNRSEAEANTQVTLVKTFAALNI
USP7 inh: inhibitors of human USP7 deubiquitinase; 47,000 compounds, 0.3% hits; purified USP7, Ub-rhodamine cleavage fluorescence; inhibition, % at 20 µM; AID 1645854, 2021
USP8 inh: inhibitors of human USP8 deubiquitinase; Ubiquitin carboxyl-terminal hydrolase 8 (Homo sapiens), P40818; AID 1645853, 2021; inhibition, % at 20 µM; purified USP8, Ub-rhodamine cleavage fluorescence, 30 min; 47,000 compounds, 4.2% hits
UCHL1 inh: inhibitors of human UCHL1 deubiquitinase; Ubiquitin carboxyl-terminal hydrolase isozyme L1 (Homo sapiens), P09936; purified UCHL1, Ub-rhodamine cleavage fluorescence; inhibition, % at 20 µM; 47,000 compounds, 0.2% hits
USP17 inh: inhibitors of human USP17 deubiquitinase | 47,000 compounds, 6.5% hits | purified USP17, Ub-rhodamine cleavage fluorescence, 3 h | Ubiquitin carboxyl-terminal hydrolase 17-like protein 5 (Homo sapiens), A8MUK1 | inhibition, % at 50 µM
USP10 inh: inhibitors of human USP10 deubiquitinase; purified USP10, Ub-rhodamine fluorescence, 60 min; AID 1645856, 2021; inhibition, % at 20 µM; 47,000 compounds, 1.1% hits
Active calls of the source: *; nt = no result shown. An excerpt weighted towards active compounds, which were near 9.2% of everything screened. Rule as the data show it: active = inhibition above about 30%; inactive = the rest.

SMILES	OTUD3 block	USP7 inh	USP8 inh	UCHL1 inh	USP17 inh	USP10 inh
Cc1cc(C)c(NC(=O)/C=C/c2ccc3ccccc3n2)c(C)c1	-40	-4	18	-11	34*	-5
Cc1nn(CC(=O)Nc2ccc(Br)c3cccnc23)c(=O)c2ccccc12	0	8	0	4	65*	3
COc1cccc(CNC(=O)CN2CCC3(CC2)Nc2ccccc2C2=NCCN23)c1	-12	-3	-15	-2	-14	-3
O=C(c1ccccc1)c1nnc(-c2ccccc2)o1	0	-2	0	1	18	4
CCCCN1CCS(=O)(=O)c2c(Cl)c(F)nc(Oc3ccc(OC)cc3)c21	8	7	50*	7	25	9
O=S(=O)(Nc1nc(-c2ccco2)c(-c2ccco2)s1)c1ccc(F)cc1F	-24	-19	37*	8	-17	-5
Cc1c(C(=O)NC2CCC(C)CC2)nnn1-c1cccc2c1CCN(Cc1ccccn1)C2 (configuration not stated)	-21	-5	24	-2	-23	-7
O=C(NC1CCCC1)c1cccc(-c2ccc(N3CCCC3)nc2)c1	-19	8	7	-3	51*	-2
COc1cccc(C(=O)NCCOc2ccc(-c3ccc(F)cc3)nn2)c1	-10	-1	-10	-2	-7	1
Cc1ccc(NC(=O)CCc2nnc3c(=O)n(-c4cc(C)cc(C)c4)ccn23)cc1	8	10	42*	0	15	9
O=C(NCc1ccc(F)cc1)C1CCN(C(=O)c2cc(-c3cccnc3)n[nH]2)CC1	2	2	-1	-3	-5	0
CC(C)(C)c1ccc(Cn2c(/C=C/c3ccccc3)nc3ccccc32)cc1	13	15	18	6	15	9
COc1cc2c(cc1OC)C(c1ccccc1)N(Cc1nnc(C)o1)CC2 (configuration not stated)	5	0	16	2	6	-2
Cc1ccc(C2CCCCCN2S(=O)(=O)c2cc(F)ccc2F)s1 (configuration not stated)	16	4	15	2	15	7
Cc1noc(-c2cc(=O)n(CC(=O)Nc3ccccc3C)c3ccccc23)n1	13	2	0	2	45*	0
NC(=O)c1nc(-c2ccc(OCc3ccccc3)cc2)nc2c1[nH]c(=O)n2-c1ccc2c(c1)OCO2	3	11	49*	0	6	3
Cc1cc(C(=O)COC(=O)c2ccc(C(C)(C)C)cc2)c(C)n1Cc1ccc2c(c1)OCO2	14	3	34*	0	5	0
O=C(Nc1cccc(-c2ccc(N3CCOCC3)nn2)c1)c1ccc2ccccc2c1	-6	-4	-25	-1	-3	-2
COc1ccc(CNC(=O)CCc2nnc3n(Cc4ccccc4Cl)c(=O)c4ccccc4n23)cc1	33*	7	38*	9	43*	14
O=C(NC1(c2nc(-c3ccncc3)no2)CCCCC1)C1CCCC1	-2	-17	0	-3	-8	-3
O=C(O)c1ccc(NS(=O)(=O)c2ccc3c(c2)OCCCO3)cc1	-2	0	2	-3	-13	-1
c1ccc(C(NCc2ccc3c(c2)OCO3)c2ccccc2)cc1	21	7	16	2	13	5
CCCCN1CC(C(=O)Nc2ccc(C(=O)Nc3ccc(Br)c(C)c3)cc2)CC1=O (configuration not stated)	-2	1	6	-3	39*	6
CC(C)Cn1cnc2c1c(=O)n(CC(=O)NCCc1ccc(F)cc1)c(=O)n2Cc1ccccc1	17	-12	7	3	24	0
COc1ccc(C2c3c(-c4ccccc4O)n[nH]c3C(=O)N2Cc2ccco2)cc1OC (configuration not stated)	-10	3	7	3	-5	7
SMILES	OTUD3 block	USP7 inh	USP8 inh	UCHL1 inh	USP17 inh	USP10 inh
Cc1ccc(NC(=O)C2CCN(c3nc4nc[nH]c(=O)c4s3)CC2)cc1F	-26	6	39*	0	-89	-8
CCc1c(C)c(C#N)c2nc3ccccc3n2c1N1CCN(C2CCCC2)CC1	2	7	7	-3	62*	0
CCOC(=O)c1ccc(N2CCN(C(=O)c3ccccc3)CC2)c(NC(=O)/C=C/c2ccc(C(C)C)cc2)c1	1	11	18	7	1	7
COC(=O)c1ccc(CNC(=O)c2ccc(Oc3ccccc3)cc2)cc1	12	2	34*	3	12	12
CC1(O)CC(=O)c2c(cc3cc(O)cc(O)c3c2O)C1 (configuration not stated)	75*	94*	70*	93*	77*	79*
Cn1c(=O)c(C(=O)Nc2ccc(F)c(Cl)c2)cc2cccnc21	13	4	8	0	14	-5
COC(=O)CCC(c1ncc(C(F)(F)F)cc1Cl)S(=O)(=O)c1ccccc1 (configuration not stated)	24	4	31*	1	44*	0
COC(=O)c1sc2cc([N+](=O)[O-])sc2c1NC(C)=O	-2	-30	-67	-9	-15	-11
Cc1ccc(-c2nn(-c3ccc(F)cc3)c3c2cnc2cc4c(cc23)OCCO4)cc1	5	1	14	2	5	-1
O=C(NCC(c1ccsc1)N1CCOCC1)c1cccc(Cl)c1 (configuration not stated)	-1	-2	-1	-1	-3	2
Cc1noc(C)c1CN1CCC(N2CCN(C(=O)c3ccc4c(c3)CCO4)CC2=O)CC1	-1	-1	-37	-2	-5	-3
COc1ccc(S(=O)(=O)Nc2ccc3nn(C)cc3c2)cc1	-18	-6	77*	-5	34*	-4
Cc1ccccc1OCCN1C(=O)C2CN(C(N)=O)CCN2C1=O (configuration not stated)	13	2	42*	4	12	6
